The source of these data is PubChem BioAssay.

The source made the active and inactive calls. Unless noted, how the calls were made is not given here.

The subject of assay [1] is Wnt5a (protein binding on small-molecule microarray). Kind of assay: Wnt5a binders on small-molecule microarray, primary screen, biophysical, 635/667 nm fluorescence (AID 1142).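 Further: fluorescence read at 667 nm with signal to noise per printed feature.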 The note with it: 635 nm fluorescence, higher = more signal.
Assay [2] in a line: cell viability in Huh7 cells, primary screen, cytotoxicity control for HCV replication inhibitor project, CellTiter-Glo luminescence, basal, 48 h (AID 1143).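 Further: Huh7 hepatoma cells carrying a hepatitis C replication reporter with no stimulus; test concentration not given here.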 The note with it: Huh7 HCV replicon, higher = more signal, called active from +8 up or from −8 down. On the technique in general: ATP-based viability assays read luminescence as a measure of living cells.
The nature of assay [3]: P. aeruginosa biofilm formation inhibitors, primary screen, PAO1 strain, BacTiter-Glo luminescence, LB-PBS (AID 1144). The note with it: 12 h, higher = more signal.
The nature of assay [4]: CREB reporter modulators without forskolin, primary screen, cell-based, PC12, CRE-LacZ reporter, unstimulated (AID 1145). The note with it: no forskolin, luminescence, 4.5 h, higher = more signal, called active from +8 up or from −8 down.
Assay [5] in a line: CREB reporter modulators under forskolin, primary screen, cell-based, PC12, CRE-LacZ reporter, forskolin-stimulated (AID 1146).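 Further: PC12 cells with 6xCRE LacZ reporter stimulated by forskolin 10 µM; beta-galactosidase reporter signal reflecting CREB driven transcription.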 The note with it: luminescence, 4.5 h, higher = more signal, called active from +8 up or from −8 down.
For assay [6], the target named is Streptavidin (Streptomyces avidinii) (UniProt P22629). Kind of assay: streptavidin binders on small-molecule microarray, primary screen, artefact control for SMM compound annotation, biophysical, 635/667 nm fluorescence (AID 1147).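 Further: signal reflects streptavidin binding to arrayed compounds as a control protein.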 The note with it: streptavidin binding, higher = more signal.
Assay [7] is described as follows: small-molecule binders of probe aInhba, primary screen, biochemical, small-molecule microarray, 635/667 nm fluorescence (AID 1148).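 Further: score merges 667nm spot fluorescence with signal-to-noise for antibody binding to printed compounds.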 To be noted: higher = more signal.
The target in assay [8] is Torsin-1A (Homo sapiens) (UniProt O14656). Kind of assay: torsin A binders from cell lysate, primary screen, small-molecule microarray, wild-type, 635/667 nm (AID 1149). To be noted: COS7 hTOR1A-WT lysate, 635 nm fluorescence, higher = more signal.
Assay [9] has the same target. Kind of assay: small-molecule binders of mutant TOR1A in lysate, primary screen, cell lysate, small-molecule microarray, COS7 lysate, 635/667 nm fluorescence (AID 1150).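 Further: score pools 667 nm emission and signal to noise measuring lysate protein binding.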 The note with it: COS7 hTOR1A mutant lysate, 635 nm fluorescence, higher = more signal.
The subject of assay [10] is Sonic hedgehog protein (Shh). Kind of assay: small-molecule binders of Shh protein, primary screen, biochemical, small-molecule microarray, 635/667 nm fluorescence (AID 1151).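 Further: Shh protein binding to compounds spotted on small-molecule microarray slides; score combines spot fluorescence intensity with signal-to-noise across triplicate slides.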 To be noted: small-molecule microarray binding, 635 nm fluorescence; higher = more signal.
Assay [11] is described as follows: E. coli DRC41 culture turbidity changes, primary screen, E. coli filamentation inducer project, strain DRC41, OD650, 48 h (AID 1152).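 Further: E. coli MC1000 strain DRC41 lacking acrAB efflux pump and sulA.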 The note with it: E. coli DRC41 (acrAB sulA), higher = more signal, called active from +8 up or from −8 down.
A short description of assay [12]: small-molecule binders of probe aLefty1, primary screen, biochemical, small-molecule microarray, 635/667 nm fluorescence (AID 1153).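 Further: score merges spot fluorescence with signal-to-noise ratio from the scanned slide images.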 To be noted: higher = more signal.
Assay [13] is described as follows: PSAC antagonists in infected red cells, primary screen, cell-based, P. falciparum Indochina, OD700, 1 h (AID 1154). To be noted: P. falciparum Indochina infected RBC osmotic lysis, higher = more signal, called active from +8 up or from −8 down.
Assay [14] can be described thus: PSAC antagonists in infected red cells, primary screen, cell-based, P. falciparum Indochina, OD700, 2 h (AID 1155).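 Further: lysis reports solute entry through the parasite surface anion channel PSAC; channel blockers reduce lysis of infected cells.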 The note with it: P. falciparum Indochina infected erythrocytes, osmotic lysis OD700; higher = more signal, called active from +8 up or from −8 down.
Assay [15] in a line: osmotic lysis modulators in infected erythrocytes, primary screen, PSAC antagonist project, cell-based, P. falciparum Indochina, OD700, 3 h (AID 1156). The note with it: higher = more signal, called active from +8 up or from −8 down.
The nature of assay [16]: PSAC antagonists in infected red cells, primary screen, cell-based, P. falciparum Indochina, OD700, 18 h (AID 1157). The note with it: P. falciparum Indochina infected erythrocytes, osmotic lysis OD700, 18 h; higher = more signal, called active from +8 up or from −8 down.
Assay [17] in a line: modulators of S6 phosphorylation in cells, primary screen, cell-based, A549, cytoblot, luminescence, serum-stimulated (AID 1158).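 Further: serum-stimulated A549 lung adenocarcinoma cells; signal is phosphorylated S6 detected by cytoblot immunostaining with HRP secondary.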 To be noted: A549 phospho-S6 cytoblot, 5 h, higher = more signal.
The target in assay [18] is NADPH oxidase 2 (Homo sapiens) (UniProt P04839). Kind of assay: NOX2-dependent H2O2 signal modulators, primary screen, NOX inhibitor project, cell-based, HEK293-NOX2, PMA-stimulated, Amplex Red fluorescence (AID 1159). Further: test concentration not given here. To be noted: 45 min, higher = more signal, called active from +8 up or from −8 down.
Assay [19] deals with NADPH oxidase 4 (Homo sapiens) (UniProt Q9NPH5). Kind of assay: NOX4-dependent H2O2 signal modulators, primary screen, NOX inhibitor project, cell-based, HEK293-NOX4, tetracycline-induced, Amplex Red fluorescence (AID 1160). The note with it: 45 min, higher = more signal, called active from +8 up or from −8 down.
The target of assay [20] is NADPH oxidase 5 (Homo sapiens) (UniProt Q96PH1). Kind of assay: NOX5-dependent H2O2 signal modulators, primary screen, NOX inhibitor project, cell-based, HEK293-NOX5, Amplex Red fluorescence (AID 1161). To be noted: HEK293-NOX5, ionomycin, 45 min, higher = more signal.
Sequence of NADPH oxidase 5 (Homo sapiens) (Q96PH1 whole entry, looked up): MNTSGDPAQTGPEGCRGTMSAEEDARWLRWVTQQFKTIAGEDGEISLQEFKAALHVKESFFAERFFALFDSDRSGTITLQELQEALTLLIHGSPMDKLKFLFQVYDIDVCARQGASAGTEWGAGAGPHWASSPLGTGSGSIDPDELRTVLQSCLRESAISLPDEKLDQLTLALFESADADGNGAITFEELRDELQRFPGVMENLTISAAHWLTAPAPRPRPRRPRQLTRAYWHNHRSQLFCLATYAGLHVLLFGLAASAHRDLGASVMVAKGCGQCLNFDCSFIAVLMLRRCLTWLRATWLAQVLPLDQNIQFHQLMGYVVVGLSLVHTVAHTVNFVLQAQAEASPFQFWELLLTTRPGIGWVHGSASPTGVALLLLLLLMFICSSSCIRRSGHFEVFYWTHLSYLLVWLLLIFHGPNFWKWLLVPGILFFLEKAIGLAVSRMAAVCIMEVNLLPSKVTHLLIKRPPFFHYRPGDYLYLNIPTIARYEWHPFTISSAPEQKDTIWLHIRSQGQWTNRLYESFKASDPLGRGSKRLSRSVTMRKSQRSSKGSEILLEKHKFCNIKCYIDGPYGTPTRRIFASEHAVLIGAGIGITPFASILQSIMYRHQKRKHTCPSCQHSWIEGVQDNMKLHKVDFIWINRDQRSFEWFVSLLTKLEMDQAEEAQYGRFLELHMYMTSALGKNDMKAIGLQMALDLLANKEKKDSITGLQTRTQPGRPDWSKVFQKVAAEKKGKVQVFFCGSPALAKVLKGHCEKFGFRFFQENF

Sequence of NADPH oxidase 2 (Homo sapiens) (P04839 whole entry, looked up): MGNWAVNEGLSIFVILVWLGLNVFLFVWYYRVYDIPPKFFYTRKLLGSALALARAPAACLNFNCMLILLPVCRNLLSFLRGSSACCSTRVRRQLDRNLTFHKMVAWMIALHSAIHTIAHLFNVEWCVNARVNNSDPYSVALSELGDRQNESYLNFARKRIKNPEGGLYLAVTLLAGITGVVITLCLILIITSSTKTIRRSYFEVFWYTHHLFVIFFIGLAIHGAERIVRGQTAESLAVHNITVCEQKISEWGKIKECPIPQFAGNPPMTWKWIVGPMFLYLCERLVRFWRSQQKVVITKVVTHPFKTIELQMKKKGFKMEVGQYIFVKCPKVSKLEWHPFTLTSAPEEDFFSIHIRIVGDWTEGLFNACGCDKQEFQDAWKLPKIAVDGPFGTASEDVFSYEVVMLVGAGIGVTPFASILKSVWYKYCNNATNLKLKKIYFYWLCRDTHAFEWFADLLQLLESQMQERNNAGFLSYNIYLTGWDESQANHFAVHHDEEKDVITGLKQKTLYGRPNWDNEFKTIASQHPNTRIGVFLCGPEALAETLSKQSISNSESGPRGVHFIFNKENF
Sequence of Streptavidin (Streptomyces avidinii) (P22629 whole entry, looked up): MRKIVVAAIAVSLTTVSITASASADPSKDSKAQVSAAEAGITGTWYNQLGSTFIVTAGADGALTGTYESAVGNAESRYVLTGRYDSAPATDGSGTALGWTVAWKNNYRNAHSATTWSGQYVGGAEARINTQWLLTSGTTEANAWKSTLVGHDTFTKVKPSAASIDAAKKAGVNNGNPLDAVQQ
Sequence of NADPH oxidase 4 (Homo sapiens) (Q9NPH5 whole entry, looked up): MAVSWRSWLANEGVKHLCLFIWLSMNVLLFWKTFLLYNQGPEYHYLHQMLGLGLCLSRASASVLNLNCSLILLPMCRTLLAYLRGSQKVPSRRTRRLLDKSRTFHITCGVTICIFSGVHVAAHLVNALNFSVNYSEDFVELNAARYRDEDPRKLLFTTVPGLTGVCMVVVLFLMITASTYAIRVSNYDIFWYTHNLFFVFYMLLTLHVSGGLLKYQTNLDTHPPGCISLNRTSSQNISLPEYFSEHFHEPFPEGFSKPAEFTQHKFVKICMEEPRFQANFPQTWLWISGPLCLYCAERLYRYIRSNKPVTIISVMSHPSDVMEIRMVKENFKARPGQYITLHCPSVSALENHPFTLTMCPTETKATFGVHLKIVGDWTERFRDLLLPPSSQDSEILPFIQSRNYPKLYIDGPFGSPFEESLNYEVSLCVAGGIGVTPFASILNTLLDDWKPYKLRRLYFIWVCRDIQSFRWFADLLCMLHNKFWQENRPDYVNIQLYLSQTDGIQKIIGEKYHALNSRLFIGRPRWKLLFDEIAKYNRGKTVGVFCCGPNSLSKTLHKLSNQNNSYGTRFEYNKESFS
Sequence of Torsin-1A (Homo sapiens) (O14656 whole entry, looked up): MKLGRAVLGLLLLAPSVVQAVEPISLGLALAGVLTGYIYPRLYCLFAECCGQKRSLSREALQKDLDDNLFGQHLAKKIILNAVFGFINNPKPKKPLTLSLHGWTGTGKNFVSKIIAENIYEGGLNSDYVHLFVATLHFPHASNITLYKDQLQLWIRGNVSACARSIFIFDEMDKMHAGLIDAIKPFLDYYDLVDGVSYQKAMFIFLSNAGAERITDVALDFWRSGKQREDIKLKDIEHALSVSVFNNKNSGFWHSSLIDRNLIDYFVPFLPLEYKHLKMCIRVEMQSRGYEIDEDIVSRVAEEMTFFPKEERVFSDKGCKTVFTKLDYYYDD

Consider `COCC1C2CC[C@H]3C(OCc4ccc(OC)cc4)OC[C@]4(C)[C@H]3C2=C(CN4C(=O)OC(C)(C)C)[C@H](C)C1COC` (stereo not given in full), for which the composite z-score is 0.261 in assay [1]; 2.08 in assay [6]; -0.321 in [7]; 0.187 with Torsin-1A (Homo sapiens) [8]; 0.255 in the assay with Torsin-1A (Homo sapiens) [9]; 0.298 in [10]. Besides, the composite z-score in assay [12] was -0.302. The z-score in assay [2] was -2.88 (inactive); in [3] it was 0.413 (inactive); in assay [4], -0.185 (inactive); in assay [5] it was -0.0287 (inactive); in [11], -1.23 (inactive); in assay [13], 3.68 (inactive). In addition, the z-score in assay [14] is -0.556 (inactive); in [15], 0.308 (inactive); in [16] it was -2.05 (inactive); in [17], 2.25; in assay [18] it was -1.53 (inactive); in assay [19], -1.89 (inactive). For the same compound, the z-score in assay [20] was -2.99.

On to `C=C[C@@H](OC)[C@H](OC(=O)Nc1ccc(OC)cc1)c1ccc(OC)c(O)c1`, for which the composite z-score was -0.451 in [1]; -0.833 in assay [6]; -0.166 in [7]; -2.5 in the assay with Torsin-1A (Homo sapiens) [8]; -1.12 in the assay with Torsin-1A (Homo sapiens) [9]; 0.63 in assay [10]. Further, the composite z-score in assay [12] is -0.123. Besides, the z-score in assay [2] was -0.749 (inactive); in assay [3], -0.327 (inactive); in [4], 0.702 (inactive); in [5], 0.177 (inactive); in assay [11], 0.139 (inactive); in assay [13] it was 2.48 (inactive). For the same compound, the z-score in assay [14] was 0.96 (inactive); in [15], 0.0081 (inactive); in assay [16] it was 0.45 (inactive); in assay [17], -0.0451; in [18] it was -2.52 (inactive); in [19], -1.04 (inactive). In [20], the z-score is -1.2.

As for `O=C1OCCC/C=C\[C@H]2OC34C=CCN(c5ccc6ccccc6c5)C(=O)[C@H]3N(CCCO)C(=O)[C@@H]4C12` (stereo not given in full), the composite z-score in assay [1] is -0.482; in assay [6], -1.3; in assay [7], -0.21; in the assay with Torsin-1A (Homo sapiens) [8], -0.553; with Torsin-1A (Homo sapiens) [9], -1.1; in [10], -0.339. For the same compound, the composite z-score in assay [12] is -0.366. Further, the z-score is 0.187 (inactive) in assay [2]; 2.06 (inactive) in assay [3]; 2.9 (inactive) in [4]; -0.942 (inactive) in [5]; -0.52 (inactive) in assay [11]; 3.21 (inactive) in [13]. Moreover, the z-score was 0.571 (inactive) in assay [14]; -0.276 (inactive) in assay [15]; 0.187 (inactive) in assay [16]; 0.688 in assay [17]; 2.08 (inactive) in assay [18]; 1.14 (inactive) in [19]. For the same compound, the z-score in assay [20] was 2.53.

In the case of `COC(=O)[C@@]1(Cc2ccc(OC)cc2)[C@H]2c3cc(C(=O)N4CCCC4)n(Cc4ccc(OC(F)(F)F)cc4)c3C[C@H]2CN1C(=O)c1ccccc1`, the composite z-score in [1] is 0.622; in [6], 1.73; in assay [7] it was 0.0925; in the assay with Torsin-1A (Homo sapiens) [8] it was -1.04; with Torsin-1A (Homo sapiens) [9], -0.89; in assay [10], -1.05. Moreover, in assay [12], the composite z-score was determined as 0.029. Further, the z-score is -3.34 (inactive) in assay [2]; 0.488 (inactive) in assay [3]; -0.565 (inactive) in assay [4]; -0.239 (inactive) in assay [5]; -1.32 (inactive) in [11]; 2.24 (inactive) in assay [13]. The z-score in [14] was 0.453 (inactive); in [15], -0.0152 (inactive); in assay [16] it was 1.06 (inactive); in assay [17], -0.174; in assay [18], 1.11 (inactive); in [19], 1.56 (inactive). Also, the z-score in assay [20] came out at 2.4.

Turning to `O=C1O[C@H](c2ccccc2)[C@H](c2ccccc2)N2[C@H]1[C@@H](C(=O)N1CCCCCCC1)[C@]1(C(=O)Nc3ccc(C#CC4(O)CCCCCC4)cc31)[C@H]2c1ccc(O)cc1`, the composite z-score in assay [1] amounted to 1.19; in [6] it was 2.76; in assay [7] it was 1.77; with Torsin-1A (Homo sapiens) [8] it was 1.13; with Torsin-1A (Homo sapiens) [9] it was 1.49; in [10] it was 1.45. Further, the composite z-score in assay [12] was 2.47. The z-score in assay [2] is -3.1 (inactive); in [3], -0.555 (inactive); in assay [4], -0.168 (inactive); in [5], -0.219 (inactive); in assay [11], 0.507 (inactive); in assay [13] it was 0.839 (inactive). The z-score in assay [14] was 0.222 (inactive); in [15], 1.34 (inactive); in [16] it was 0.491 (inactive); in [17] it was 0.148; in assay [18] it was 1.33 (inactive); in assay [19] it was 0.803 (inactive). Also, in assay [20], the z-score was 1.17.
